Rows were chosen to be rich in hits. Some 4.7% of all compounds tested hit in one or more screens of this group.
TRHR enhancer = allosteric enhancers of human TRH receptor. AID 493056. TRHR cells, fluo-8 calcium fluorescence, EC20 TRH enhancement. 0.66% of 360,000 active. enhancement, % at 2 µM; in the data active = enhancement above about 30%; note: 0% is about no effect
Target sequence (P34981 whole entry, looked up): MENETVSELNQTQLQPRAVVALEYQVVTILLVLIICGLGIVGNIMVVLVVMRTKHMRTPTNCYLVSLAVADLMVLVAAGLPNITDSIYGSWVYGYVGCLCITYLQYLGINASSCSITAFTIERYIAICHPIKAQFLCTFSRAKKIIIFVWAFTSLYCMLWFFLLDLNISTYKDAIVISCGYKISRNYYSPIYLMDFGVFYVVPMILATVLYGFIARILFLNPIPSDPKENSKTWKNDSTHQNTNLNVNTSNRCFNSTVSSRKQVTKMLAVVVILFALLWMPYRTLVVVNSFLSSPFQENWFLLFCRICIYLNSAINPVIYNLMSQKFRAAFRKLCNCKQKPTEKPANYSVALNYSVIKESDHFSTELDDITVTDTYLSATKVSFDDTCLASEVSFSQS
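Enhancer read-out: after compound pinning and an initial kinetic agonist-mode read, an EC20 of TRH (10 nM final) was injected and fluo-8 calcium signal (Ex 480/Em 530) followed at 1 s/cycle for 100 cycles in TRHR-expressing cells.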
D1 antagonist = human D1 dopamine receptor antagonism; P21728; HEK293 TREx D1 cells, calcium flux, dopamine EC80; hits give low values; activity change, negative = inhibition, % at 10 µM; 3.2% of 360,000 active; in the data active = activity change below about -30%; note: % is set by controls: 0 for no effect and ±100 for the full control effect
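Cells carrying a force-coupled, tetracycline-inducible human D1 receptor report calcium flux. Each well gets a 10 s baseline, compound with 180 s monitoring, then an EC80 dopamine stimulus with a second 180 s kinetic read.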
D1 potentiator = potentiators of human D1 dopamine receptor; P21728; HEK293 TREx D1 cells, calcium flux, dopamine EC20 potentiation; potentiation, % at 10 µM; 0.036% of 360,000 active; AID 504651; in the data active = potentiation above about 30%; note: 0% is about no effect
TRHR agonist = agonists of human TRH receptor | 0.18% of 360,000 active | activation, % at 2 µM | P34981 | TRHR cells, calcium flux fluo-8, FDSS agonist mode; note: 0% is about no effect
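In this calcium-flux screen, cells bearing human TRHR are dye-loaded with fluo-8, baselined for 10 cycles, then exposed to library compounds; positive kinetic calcium responses during the agonist phase mark hits, with TRH as control.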
D1 agonist = agonists of human D1 dopamine receptor. HEK293 T-REx D1 cells, calcium flux, agonist mode. activation, % at 2 µM. 1% of 360,000 active. AID 504660; note: 0% is about no effect
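Agonism was scored from calcium flux recorded over 180 s (1 read/s) after pintool compound addition, following a 10-cycle baseline. Cells were inducible force-coupled HEK293 TREx D1, plated overnight at 30 C and loaded with no-wash calcium dye.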
Active calls of the source: *; . = not tested or not shown; ! = not active in a repeat. Cut-off read from the data, not from the text of the source, unless noted: active = activation above about 30%; inactive = the rest.

SMILES	TRHR enhancer	D1 antagonist	D1 potentiator	TRHR agonist	D1 agonist
O=C1C(=O)N(C2CCN(S(=O)(=O)c3ccccc3)CC2)CCN1Cc1ccccc1	-2	-4	-3	0	3
COC(=O)c1sc(N)c(C(=O)OC)c1COC(=O)CNS(=O)(=O)c1cccc(C#N)c1	9	-33*	6	0	1
Cc1oc2ncn(CC(C)C)c(=O)c2c1C(=O)N(CCN(C)C)Cc1ccccc1	6	9	-3	0	2
Cc1cc(O)c(NC(=S)NC(=O)c2ccc(-c3ccc(Cl)cc3)o2)cc1C	-1	-34*	-2	0	2
CCCCN1C(=O)/C(=C/C=C2\Oc3ccccc3N2CC)SC1=S	4	-30	-6	98*	393*
CC(=O)c1c(C)[nH]c(C(=O)Nc2cc(S(=O)(=O)N3CCCCC3)ccc2C)c1C	-9	-31*	-10	0	4
O=S(=O)(NCc1ccco1)c1cccc(S(=O)(=O)N2CCCCC2)c1	32*	-4	5	0	2
CC(C)c1ccc(-c2noc(SCC(=O)N(C)c3ccc(F)cc3)n2)cc1	3	-16	-4	-1	50*
COc1ccccc1NC(=O)CNC(=O)Cn1c(C)cc2ccccc2c1=O	23	-65*	-5	0	-4
COc1ccc(OC)c(/C=C2\SC(=S)N(Cc3cccnc3)C2=O)c1	8	23	4	1	48*
Cc1ccc(S(=O)(=O)N(C)CCCC(=O)Nc2ccncc2)cc1	2	-35*	.	1	22
COc1ccc(-c2cn(-c3ccccc3)c3[n+]2CCS3)cc1	2	-53*!	-7	0	2
Cc1ccc(C)c(Cn2cc(S(=O)(=O)c3ccc(Cl)cc3)c(=O)c3cc(F)ccc32)c1	25	16	-3	0	4
Cc1ccc(CNC(=O)CN2C(=O)C3CCCCN3c3ccc(C(=O)N4CCCC4)cc32)cc1 (stereo unspecified)	5	-5	4	0	-1
c1csc(CNc2ncnc3ccc(-c4ccc5c(c4)OCCO5)cc23)c1	7	18	4	1	4
O=C(COC(=O)C1CC1)Nc1ncc(Cl)cc1Cl	5	-4	12	1	4
OCCCc1nc2n(n1)C(c1cccs1)C=C(c1ccccc1)N2 (stereo unspecified)	-2	1	.	41*	34*
CCCOC(=O)c1c(-c2ccccc2)c(-c2ccccc2)nn(C)c1=O	-6	4	1	-2	5
CCOC(=O)C(=O)Nc1ccc(F)cc1	13	7	2	0	2
Cc1nnc(SCC2=C(C(=O)O)N3C(=O)C(NC(=O)c4cccc(F)c4F)C3SC2)s1 (stereo unspecified)	8	-73*	-9	2	2
CC(C)c1ccc(CCNC(=O)CCNC(=O)c2ccc(Br)cc2)cc1	1	-1	6	0	1
O=C(C1CCN(S(=O)(=O)Cc2ccccc2)CC1)N1CCN(c2ccccc2)CC1	1	-61*	1	0	-2
CCCCCCC(=O)N/N=C(\C)Cc1ccccc1	4	-3	-5	0	7
COc1cccc(NC(=O)N(CCCN2CCOCC2)C(C)c2cc3ccccc3o2)c1 (stereo unspecified)	6	0	-1	0	4
CSc1nnc2c(n1)OC(c1cccc(O)c1Cl)Nc1ccccc1-2 (stereo unspecified)	-2	-3	-1	0	-1
SMILES	TRHR enhancer	D1 antagonist	D1 potentiator	TRHR agonist	D1 agonist
CCCOc1ccc(C(=O)NNC(=S)NC(=O)c2ccco2)cc1	-3	-33*	-4	23	186*
CC(=NCCc1c(C)[nH]c2ccc(OCc3ccccc3)cc12)C1=C(O)CC(c2ccccc2)CC1=O (stereo unspecified)	2	-31*	2	1	9
COc1ccc(-c2noc(CCC(=O)NCCCN3CCN(c4ccc(F)cc4)CC3)n2)cc1	-4	-73*	-16	0	35*
CC(=O)c1ccc(O)c(CSc2nncn2C)c1	-7	-32*	-11	1	7
COc1cc(CN2CCC(Oc3cc(C(=O)NC4CC4)ccc3OC)CC2)cc(OC)c1	-4	-75*	-8	0	3
CCOc1ccc(NC(=O)CSc2ncc(S(=O)(=O)c3ccc(F)c(C)c3)c(=O)[nH]2)cc1	-4	10	-2	0	1
CCOc1ccc(S(=O)(=O)Nc2ccc(C(=O)NCC(c3ccco3)N3CCCCC3)cc2)cc1 (stereo unspecified)	-21	0	4	0	33*
Cn1c(-c2c(N)n(C3CCCC3)c3nc4ccccc4nc23)nc2ccccc21	17	-16	-5	16	53*
CCOC(=O)c1ccc(COC(=O)CCc2nc3ccccc3[nH]c2=O)o1	28	8	-5	1	0
CN1CCN(c2ccc(Cl)cc2NC(=O)/C=C/c2ccc(F)cc2)CC1	3	-12	0	1	7
O=C(O)c1cccc(-c2ccc(/C=N/Nc3ccc([N+](=O)[O-])cc3)o2)c1	14	4	3	70*	103*
C=CCS(=O)(=O)N1CCCC(Cc2ccccc2C)(C(=O)OCC)C1 (stereo unspecified)	-2	4	-2	0	0
Cc1ccc2occ(/C=N/NC(=O)c3ccncc3)c(=O)c2c1	-1	-34*	-2	0	1
O=C(COC(=O)COc1ccc2ccccc2c1)NCC(F)(F)F	-7	-32*	3	0	25
CCOc1ccc(N(C)S(=O)(=O)c2ccc3c(c2)C(C)(C)C(=O)N3C)cc1	6	-36*	-3	-1	2
CCc1ccc(/C=C/C(=O)c2ccc(N3CCOCC3)cc2)cc1	-3	0	-7	2	5
CC1OC23CCCCC2C(C#N)(C(=N)O3)C1(C#N)C#N (stereo unspecified)	3	-43*	-4	1	-1
CC(=O)N1CCC(N(CCN2CCOCC2)C(=S)Nc2ccc(C)cc2)CC1	-1	-2	-2	1	1
Cc1nc(N2CCCC2)ncc1C(=O)NCc1ccccc1Cl	0	-4	-1	-1	0
O=c1c2sccc2nc(SCc2ccc([N+](=O)[O-])cc2)n1Cc1ccccn1	-4	2	7	0	3
COc1ccc(OCc2nc3ccc(S(=O)(=O)Nc4ccccc4Cl)cc3[nH]2)cc1	1	-57*	-11	0	4
CC(C)CCNC(=O)COC(=O)c1cc(Br)c(Br)s1	8	-20	-6	-1	1
O=C(CS(=O)(=O)c1ccccc1)Nc1ccc(N2CCOCC2)cc1	2	-6	6	-2	2
COc1cccc(CNC(=O)Cn2c(=O)oc3cc(S(=O)(=O)N4CCCC4)ccc32)c1	1	-31*	-3	0	5
